Source: PubChem
Rows were chosen to be rich in hits. Some 1% of all compounds tested hit in one or more screens of this group.
TRPML1 inh = human mucolipin-1 channel inhibition | 390,000 compounds, 0.02% hits | activity change, negative = inhibition, % (concentration not given with the values) | Q9GZU1 | TRPML1-inducible cells, Ca2+ dye fluorescence, FDSS; stronger effect = lower value; inhibition of EC80 agonist-evoked calcium signal; in the data active = activity change below about -50%; inconclusive = between about -30% and that limit;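 note: stimulus is agonist 54-4 at its EC80 concentration; % is set by controls: 0 for no effect and ±100 for the full control effect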
Target sequence (Q9GZU1 whole entry, looked up): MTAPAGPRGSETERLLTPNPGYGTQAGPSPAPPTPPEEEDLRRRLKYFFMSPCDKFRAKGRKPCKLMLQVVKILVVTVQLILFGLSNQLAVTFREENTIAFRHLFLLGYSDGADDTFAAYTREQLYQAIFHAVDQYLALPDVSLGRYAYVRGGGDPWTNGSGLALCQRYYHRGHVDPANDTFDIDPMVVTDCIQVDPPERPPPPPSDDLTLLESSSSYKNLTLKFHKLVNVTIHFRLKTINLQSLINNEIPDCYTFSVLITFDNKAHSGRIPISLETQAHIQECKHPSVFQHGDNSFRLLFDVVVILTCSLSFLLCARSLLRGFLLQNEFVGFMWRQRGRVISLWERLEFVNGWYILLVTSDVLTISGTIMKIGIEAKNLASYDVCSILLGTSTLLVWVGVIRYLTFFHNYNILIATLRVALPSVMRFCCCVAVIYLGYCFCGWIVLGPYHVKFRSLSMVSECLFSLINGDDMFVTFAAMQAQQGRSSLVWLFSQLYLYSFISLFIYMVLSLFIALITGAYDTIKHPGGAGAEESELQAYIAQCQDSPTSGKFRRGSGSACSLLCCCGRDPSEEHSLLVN
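TRPML1-DL cells, Tet-induced overnight (~16 h, 37 °C) at 1,500 cells/well, were loaded with Ca8 no-wash dye plus quencher for 45-90 min at room temperature. Compounds were pinned during FDSS kinetic reading; agonist 54-4 at EC80 (4 uM final) then added.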
KCNH2 3.1 inh = KCNH2 3.1 (human) potassium channel inhibition; U2OS KCNH2 3.1, thallium flux FluxOr; stronger effect = lower value; activity change, % (tested at about 1.8 µM); 340,000 compounds, 0.95% hits; AID 720553;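 active = maximum activity change below -70%; inconclusive = maximum activity change from -70% to -50%; inactive = maximum activity change above -50%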;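 note: thallium influx rate constant from kinetic fluorescence after stimulation buffer; % is set by controls: 0 for no effect and ±100 for the full control effect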
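U2OS cells transduced with KCNH2 3.1 mutant virus (1.77 x 10^8 /mL, 4 h), plated overnight at 37 C, loaded 45 min with FluxOr dye plus Red40 quencher. Thallium flux rate constant from kinetic reads after stimulation buffer, normalised to controls.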
TSG101-PTAP inh = blocks PTAP/TSG101 interaction to inhibit HIV-1 budding | Fluorescence polarization, FITC-PTAP peptide / Tsg101 binding | Potency, µM (series often up to 115 µM), for the others: at the top dose activity change, negative = inhibition, hits mostly inhibitors | 340,000 tested, under 10 active; active = well fitted inhibition curve with a large enough effect in the main read-out, with a control signal flat, not every such curve was filed as active; inconclusive = small, poorly fitted or top-dose-only effect, or effect the other way, or a change in a side signal; inactive = no such curve, though single readings can be large or run the other way; note: potency is the fitted concentration of half-maximal effect; % of control where 0% means no effect
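Fluorescence polarization binding of Tsg101 binding domain (10 uM final) to FITC-labeled PTAP peptide (50 nM final) in HEPES pH 7.5 buffer with NaCl, Tween 20, EDTA, TCEP. Compounds added before peptide; binding 20 min at RT.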
TRPML1 ag = agonists of human TRPML1 channel | Q9GZU1 | TRPML1-expressing cells, Ca2+ dye fluorescence, FDSS | activation, % (no concentration beside the values) | 410,000 compounds, 0.12% hits; in the data active = activation above about 50%; inconclusive = mostly about 30% to 49%; note: 0% is about no effect
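Tetracycline-induced TRPML1-DL cells are seeded and incubated overnight before loading with a no-wash Ca2+ dye and quencher. Agonist activity is taken from the 110 s fluorescence read following compound pin-transfer on an FDSS, before EC80 54-4 challenge.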
Glioma ERSR ind = ER stress response induction in glioma | U87-MG GRP78 promoter luciferase reporter, 16 h | Potency, µM, for the others: top-dose activation, usual class: activators | 420,000 compounds, 0.02% hits | AID 602332; active = well fitted activation curve with a large enough effect; inconclusive = small, poorly fitted or top-dose-only effect; inactive = no such curve, though single readings can be large or run the other way; note: potency is the fitted concentration of half-maximal effect; series mostly up to about 76 µM; % of control where 0% means no effect; nearly all actives have a fitted effect of over 35% in size
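ERSR induction read as luciferase luminescence (Bright-Glo, 10 min at room temperature) in stably transfected human U87-MG glioma cells exposed to compounds for 16 h, using GRP78 as sensor.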
hERG WT inh = KCNH2 (human, wildtype) channel inhibition | U2OS, BacMam KCNH2, thallium flux FluxOr; stronger effect = lower value | 340,000 compounds, 0.37% hits | activity change, % at 1.84 µM;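 active = maximum activity change below -70%; inconclusive = maximum activity change between -70% and -50%; inactive = maximum activity change above -50%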; note: % is set by controls: 0 for no effect and ±100 for the full control effect
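U2OS cells transduced with wild-type KCNH2 virus are loaded with FluxOr dye for 45 min, and thallium flux is measured in kinetic reads before and after stimulation buffer. Rate constants are normalized to DMSO controls.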
* hit, by the source's call; u = inconclusive; x = no result shown.

SMILES	TRPML1 inh	KCNH2 3.1 inh	TSG101-PTAP inh	TRPML1 ag	Glioma ERSR ind	hERG WT inh
COC(=O)[C@@H]1CCCN1Cc1ccc2c(c1)CN(Cc1ccc3c(c1)CCCN3C)CCO2	x	x	x	x	0%	x
CN1N=C(C(=O)N2CCOc3ccc(CN4CCCC(C(=O)c5cccnc5)C4)cc3C2)CCC1=O (stereo not drawn)	x	x	x	x	-7%	x
CC(C)(C)CN1CCNC(=O)C1CC(=O)NCCc1cnn(-c2ccccc2)c1 (stereo not drawn)	-9	-17	-3%	0	-1%	-3
C=CCn1c(SCC(=O)N2CCN(C(=O)c3ccco3)CC2)nc2sc(CC)cc2c1=O	14	u	-11%	2	-3%	-109*
COc1cc(CN2CCC(n3nccc3NC(=O)CCCc3ccccc3)CC2)ccc1F	-3	-96*	-5%	6	-2%	-35
O=C1Nc2cc(Cl)c(Cl)cc2N(O)N1c1ccc(Cl)c(Cl)c1	2	-107*	-9%	0	-5%	-19
CCOC(=O)C1(CCOc2ccccc2)CCN(C(=O)c2ccc(-n3cccn3)cc2)CC1	3	-87*	0%	2	-3%	u
CCCN(CCC)CCCNC(=S)Nc1ccc2nc(N3CCN(CC)CC3)cc(C)c2c1	-8	14	-4%	0	-3%	-6
O=C(Nc1ccc([N+](=O)[O-])cc1)Nc1ccc2[nH]c(=O)[nH]c2c1	-2	-1	-9%	0	-2%	27
Cc1ccc(C)c(CN2CCC(CNC(=O)Nc3ccc(Cl)cc3)CC2)c1	9	-88*	-2%	0	4%	-9
C[C@@H]1CN([C@H](C)CO)C(=O)CCCn2nncc2CO[C@H]1CN(C)C(=O)c1cc(-c2ccccc2)on1	-3	-97*	x	0	-5%	-3
O=C(N/N=C\c1ccc(CN(Cc2ccc(Cl)cc2)S(=O)(=O)c2ccccc2)o1)C(=O)Nc1ccc(F)cc1	11	-75*	2%	0	-1%	-48
O=C1CC(CC(=O)N2CC3CCCC2C3)(c2cccc(F)c2)C(=O)N1Cc1cccnc1 (stereo not drawn)	x	x	x	x	0%	x
Cc1cc(C)cc(N(CC(=O)NCc2ccco2)C(=O)CCC(=O)Nc2nccs2)c1	12	-72*	2%	0	-5%	6
COCC(=O)Nc1cc(C(=O)N2CCN(C)C(c3ccccc3)C2)c2c(c1)nc(-c1ccncc1)n2C (stereo not drawn)	x	x	x	x	1%	x
COc1cc2nc(N3CCCCC3)nc(NC3CCN(Cc4ccccc4)CC3)c2cc1OC	x	x	x	0	x	x
COc1cc(O)ccc1CN1CCc2nnc(C(C)NC(=O)c3cc(F)ccc3F)n2CC1 (stereo not drawn)	x	x	x	x	0%	x
CCOC(=O)c1cccc(Nc2ncnc3ccc(C)cc23)c1	27	-85*	-2%	1	-1%	13
Cc1ccc(C(=O)CNc2ccc(Cl)cc2)cc1	18	-79*	-5%	0	9%	13
O=C(Nc1cccc(NC(=O)c2ccc(-c3ccc(Br)cc3)o2)c1)c1ccccc1	11	-94*	0%	0	-1%	-4
CCOn1c(=O)c(-c2ccc(C)cc2)[n+]([O-])c2ccccc21	-3	-84*	0%	0	0%	1
Cc1ccc(N2C(=O)c3cccc4c(N)ccc(c34)C2=O)c2cccnc12	0	-13	u	90*	-7%	-23
COc1cccc(-c2cc3c(c(OC)c2)OCCN(Cc2ccccc2O)C3)n1	x	x	x	x	0%	x
COc1cc(CNCCc2ccc(S(N)(=O)=O)cc2)ccc1OCc1ccc(Cl)cc1	38	-109*	1%	6	-2%	-31
O=C1CCN(Cc2cccn2-c2ccccn2)CCN1Cc1ccccc1C(F)(F)F	x	x	x	x	-3%	x
SMILES	TRPML1 inh	KCNH2 3.1 inh	TSG101-PTAP inh	TRPML1 ag	Glioma ERSR ind	hERG WT inh
Cc1ccc(OCC(=O)N2CCN(c3nnc(-c4ccccc4)c4ccccc34)CC2)cc1	-13	-70*	-8%	4	-4%	-16
Cc1ccc(C2c3c(-c4cc(C)ccc4O)n[nH]c3C(=O)N2Cc2ccco2)cc1 (stereo not drawn)	21	x	x	2	-12%	x
CCOc1ccc(CN(C)CC(=O)NCc2ccc(F)cc2)cc1	-5	-103*	1%	2	-1%	u
CCCCCCCCCCOC(=O)Cn1c(COc2ccccc2C)[n+](C)c2ccccc21	47	-81*	-5%	0	-15%	u
COC(=O)C1CCCCN1Cc1ccc2c(c1)CN(C1CCSCC1)CCO2 (stereo not drawn)	x	x	x	x	-4%	x
CC1(C)C(=O)N(CCN2CCC(C(=O)c3ccc(F)cc3)CC2)c2ccccc21	-4	-75*	-4%	0	-2%	17
CC1(c2nnc(-c3ccc(Cl)cc3)o2)CC(c2ccc(Cl)cc2)=NO1 (stereo not drawn)	-4	-162*	-3%	1	-2%	3
Cc1cc(NC(=O)CSc2nc3ccccc3c(=O)n2Cc2ccc(F)cc2)no1	13	-33	-6%	0	-3%	4
Cc1ccsc1C(=O)C1CCCN(Cc2cc(F)ccc2-n2cccn2)C1 (stereo not drawn)	62	-81*	1%	0	-7%	0
C#Cc1cccc(C(=O)NCc2nc(-c3ccccc3NC(C)=O)oc2C)c1	x	x	x	x	-3%	x
N=c1n(CCN2CCCCC2)c2ccccc2n1CC(O)COc1ccc(Cl)cc1Cl (stereo not drawn)	0	x	x	1	-11%	x
CCN(CC)CCN(C)C(=O)c1ccc(-c2ccccc2)nc1N(C)C	x	x	x	x	-4%	x
COc1cc(/C=C(/C#N)C(=O)Nc2ccccc2)c(Br)cc1OCc1ccc(C(=O)O)cc1	17	-1	-6%	2	9%	-7
CC(C(=O)NCCN1CCOCC1)(c1ccccc1)c1ccccc1	-3	1	-6%	0	-7%	3
CCCCn1cnc2c(c(-c3ccccc3)c(-c3ccccc3)n2Cc2ccco2)c1=N	35	-6	-1%	0	-6%	-8
O=C(Cc1ccccc1)Nc1ccc(N2CCCC2)cc1	-13	1	-6%	0	-1%	9
CCOC(=O)C1(CCOc2ccccc2)CCN(Cc2cccc3c2OCO3)CC1	-8	-26	1%	-1	-7%	35
COc1cc2c(cc1OC)/C(=C/c1ccc(N(C)C)cc1)C=C2	x	x	x	1	4%	x
Cc1ccc(C(CC(=O)N2CCNCC2)c2ccccc2)c(O)c1C (stereo not drawn)	1	-107*	-2%	2	0%	-11
Cc1c(C(=O)NCCCc2ccncc2)cnn1-c1ncc2c(n1)-c1ccccc1CC2	x	x	x	x	-1%	x
